# Reference: PubChem BioAssay AID1452 (National Center for Advancing Translational Sciences (NCATS), 2008)
# In all, about 150,000 compounds went through this assay and about 190 (0.13%) were called active. Inconclusive results (about 2%) are left out. Shown is part of a subset that was picked to be rich in actives. Where a call stands in place of a potency, no number is given. A number with no mark means an inactive call. The call rests on the fitted dose curve; in most records, active means well fitted inhibition curve with a large enough effect; inconclusive means small, poorly fitted or top-dose-only effect; inactive means flat fitted curve, though single readings scatter.
# Biological target: Polyunsaturated fatty acid lipoxygenase ALOX12 (Homo sapiens) (UniProt P18054)
# Test: qHTS Assay for Inhibitors of 12-hLO (12-human lipoxygenase); further: nearly all actives have a fitted effect of over 55% in size
# Conditions: purified 12-hLO, xylenol orange hydroperoxide absorbance; series mostly up to 57.1 µM
# Description: Assay Provider: Holman, T.R., University of California, Santa Cruz Screening Center PI: Austin, C.P. Screening Center: NIH Chemical Genomics Center [NCGC] Human lipoxygenase 12hLO is a member of the closely related lipoxygenase family of enzymes which catalyze the site-specific oxidation of arachidonic acid to various hormone precursor molecules and as such is a candidate for drug development in a variety of disease areas, such as cancer and inflammation. Inhibition of 12hLO activity was screened by utilizing arachidonic acid as a substrate. The extent of hydroperoxide product formation was measured by a secondary chromogenic reaction in which xylenol orange (XO, Sigma-Aldrich, cat. number 39,818-7) reacts with the ferric ions produced from the reaction between the hydroperoxide and ferrous ions. The Fe(III)-XO complex is characterized with red-shifted absorbance at 560 nm. A purified preparation of human 12hLO was supplied by Professor Ted Holman, University of California, Santa Cruz.
# Assay Protocol: Buffer: 25 mM Hepes pH 7.0, 0.01% Triton X-100. Reagents/Controls: Buffer in columns 3 and 4 as negative control (no enzyme). Substrate solution: 40 uM arachidonic acid (Sigma-Aldrich, St. Louis, MO) final concentration dispensed throughout the plate. Enzyme: 150 nM 12hLO final concentration in columns 1, 2, 5-48. Column 1 is neutral (100% activity). Column 2 contained pin-transferred titration of NDGA (nordihidroguaiaretic acid, Sigma-Aldrich, N 5023, top concentration 20 mM in DMSO, then 1:3 dilution in duplicate). (Dilution factor: 23 nL into 4 uL.) Chromogenic detection reagent (divalent iron/xylenol orange, Fe-XO): 200 uM xylenol orange plus 300 uM ferrous ammonium sulfate prepared freshly in 50 mM sulfuric acid. Assay Steps: Three uL of enzyme were dispensed to 1536-well Greiner black clear bottom plates. Compounds and controls (23 nL) were transferred via Kalypsys PinTool. The plates were incubated for 15 min at room temperature, and then 1 uL of substrate solution was added to start the reaction. After room temperature incubation for 30 minutes, 4 uL of Fe-XO solution was added to each well and the plates were incubated for 30 min. The absorbance at 405 and 573 nm were measured using ViewLux (Perkin-Elmer) High-throughput CCD imager and absorbance protocol settings. The 573-to-405 absorbance ratio was used to compute reaction progress.
# Potency means the concentration at half of the fitted maximal effect.
# Polyunsaturated fatty acid lipoxygenase ALOX12 (Homo sapiens), sequence (P18054 whole entry, looked up): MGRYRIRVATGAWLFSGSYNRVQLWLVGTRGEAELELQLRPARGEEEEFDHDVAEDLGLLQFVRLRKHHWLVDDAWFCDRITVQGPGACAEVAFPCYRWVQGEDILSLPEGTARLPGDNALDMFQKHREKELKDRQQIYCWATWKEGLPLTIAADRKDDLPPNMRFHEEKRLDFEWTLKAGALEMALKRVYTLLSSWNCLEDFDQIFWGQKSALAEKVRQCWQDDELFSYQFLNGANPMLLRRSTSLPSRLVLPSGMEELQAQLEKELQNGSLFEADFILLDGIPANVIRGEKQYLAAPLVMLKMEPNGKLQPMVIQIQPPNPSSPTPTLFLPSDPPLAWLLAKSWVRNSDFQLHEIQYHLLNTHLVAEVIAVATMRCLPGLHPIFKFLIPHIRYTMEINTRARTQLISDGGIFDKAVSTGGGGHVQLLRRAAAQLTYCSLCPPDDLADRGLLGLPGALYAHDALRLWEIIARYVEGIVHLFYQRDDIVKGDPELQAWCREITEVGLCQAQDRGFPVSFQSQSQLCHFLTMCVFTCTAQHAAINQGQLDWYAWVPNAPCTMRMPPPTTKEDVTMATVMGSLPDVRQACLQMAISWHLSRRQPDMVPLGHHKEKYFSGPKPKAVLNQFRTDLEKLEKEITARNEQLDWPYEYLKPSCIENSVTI
Compound,"activity change, negative = inhibition",Potency
CCCCC/C=C\C/C=C\C/C=C\CCCCC(=O)NCC(=O)O,inactive,
COc1ccc(-n2c(=S)[nH]c3sc4c(c3c2=O)CCc2ccccc2-4)cc1,inactive,
Cc1nc(-c2ccccc2)cn2c1nc1ccccc12,inactive,
CCOc1ccc(-c2n[nH]c(=S)n2/N=C/c2cc3c(cc2[N+](=O)[O-])OCO3)cc1,inactive,
COC(=O)c1c(NC(=O)CN2C(=O)NC(CCc3ccccc3)C2=O)sc2c1CCCCC2 (stereo not drawn),inactive,
COC(=O)C1=NNC2(c3ccc(C)cc3)C(=O)N(c3cccc(C)c3C)C(=O)C12 (stereo not drawn),inactive,
COc1ccc(-c2nc3c(c4c2C[C@H](c2ccccc2)OC4)CN(C(=O)c2ccco2)CC3)c(C)c1,3.56% [at 11.4 µM],
COc1ccc(C2CC(=O)Oc3ccc(C(C)(C)C)cc32)cc1 (stereo not drawn),-4.97% [at 0.00818 µM],
CC(C)(C)C1CCC(=NNC(=O)c2ccc(Br)o2)CC1 (stereo not drawn),inactive,
COc1cc(OC)cc(C(=O)Nc2ccc(S(=O)(=O)Nc3cc(C)on3)cc2)c1,inactive,
C=CC(=O)c1ccc2ccccc2c1,,2.51 µM (active)
C[C@H]1Cc2c(-c3ccccc3)nc3c(c2CO1)CN(S(=O)(=O)c1ccc(Cl)c2nonc12)CC3,-3.11% [at 11.4 µM],
CCOC(=O)N1CCN(C(=O)C2CCN(Cc3ccc(OC)cc3OC)CC2)CC1,inactive,
COCCNC(=O)c1ccc(N2CCC3(CC2)OCCO3)c([N+](=O)[O-])c1,inactive,
CN(C)CCCNC(=S)NCc1ccc(Cl)cc1,inactive,
CCOC(=O)C1=C(C)c2ccccc2OC1(C)C(=O)OCC (stereo not drawn),-0.153% [at 0.00818 µM],
O=c1cc(CN2CCN(S(=O)(=O)/C=C/c3ccccc3)CC2)c2ccc(O)cc2o1,inactive,
C=C1C2C[C@H](O)C(C)(C)[C@@]2(O)[C@H](O)C[C@]23C[C@@](C)(O)[C@H](CC[C@H]12)[C@H]3O (stereo partly drawn),inactive,
COC(=O)C1(C(C)=O)CC2=CC[C@H]3C(=O)N(c4ccccc4)C(=O)[C@H]3[C@@H]2Cc2ccccc2[C@@H]1C[N+](=O)[O-] (stereo partly drawn),inactive,
COc1ccc(C(=O)Nc2ccc(S(=O)(=O)NC(C)C)cc2)cc1,inactive,
C[C@H]1Cc2c(-c3ccccc3)nc3c(c2CO1)CN(C(=O)C1CC1)CC3,2.53% [at 11.4 µM],
COC(=O)CCCC1=CC2=C(c3ccccc3)C(=O)C(C)(OC(=O)C3CCCC3)C(=O)C2=CN1c1ccc(OC)cc1 (stereo not drawn),-9.71% [at 11.4 µM],

Compound,"activity change, negative = inhibition",Potency
COc1ccc(CCC(=O)OCC(=O)Nc2ccc(C)c(S(=O)(=O)N(C)C)c2)cc1,inactive,
N#C/C=C\Oc1ccc(Cl)cc1N,,22.4 µM (active)
O=C(CN1C(=O)c2cccc3cccc(c23)C1=O)N1CCCCC1,inactive,
NS(=O)(=O)c1ccc(CNC(=O)c2ccc(Cl)cc2[N+](=O)[O-])cc1,inactive,
CCn1c(=O)cc(SCC(=O)NCCC2=CCCCC2)c2ccccc21,inactive,
NC(=O)c1ccccc1N=Cc1ccc2ccccc2c1,inactive,
CC(C)(C)OC(=O)NCCCCC1=CC2=CC(=O)C(C)(OC(=O)c3cccs3)C(=O)C2=CO1 (stereo not drawn),inactive,
CCCCC/C=C\CC1OC1CCCCCCCC(=O)O (stereo not drawn),inactive,
CCS(=O)(=O)Nc1cccc(-c2cc(-c3ccccc3)c3cc(C)ccc3n2)c1,inactive,
COC(=O)N1C(/C=C/C=C/c2ccc(OC)cc2)=Cc2ccccc2C1CC(C)=O (stereo not drawn),1.56% [at 11.4 µM],
COc1ccc(Cl)cc1C(=O)NCC#N,inactive,
COc1ccc(CCNC(=O)COC(=O)C2CCCCC2)cc1,inactive,
CC(=O)c1c(C)[nH]c(C(=O)COC(=O)c2cccc(S(=O)(=O)N(C)c3ccccc3)c2)c1C,inactive,
CC(Nc1oc(-c2ccccc2)nc1-c1ccccc1)c1ccccc1 (stereo not drawn),inactive,
CCCCC/C=C\C/C=C\C/C=C\CCCCCCC(N)=O,inactive,
CCCCC/C=C\C/C=C\CCCCCCCCCC(N)=O,inactive,
COc1ccc(CCNc2cc(C)nc3c(-c4ccc(Cl)cc4)c(C)nn23)cc1OC,inactive,
CC1=C(C/C=C(\C)CCCC(C)CCCC(C)CCCC(C)C)C(=O)c2ccccc2C1=O (stereo not drawn),-5.67% [at 0.00818 µM],
Cc1ccc(-c2cc(C(=O)NCc3cn(C)nc3C)c3cc(Br)ccc3n2)cc1,inactive,
COCC(C)n1c(C)cc(C(=O)CSc2cc(C)c3ccccc3n2)c1C (stereo not drawn),inactive,
COCOc1cc(OC)ccc1C(=O)/C=C/c1ccc([N+](=O)[O-])cc1,inactive,
CC(C)CN(C(=O)CN1CCN(S(=O)(=O)c2ccccc2)CC1)c1c(N)n(CC(C)C)c(=O)[nH]c1=O,inactive,

Compound,"activity change, negative = inhibition",Potency
N=C1/C(=C/c2cccn2-c2cccc([N+](=O)[O-])c2)C(=O)N=C2SC=CN12,inactive,
COc1ccc(-c2nc3c(c4c2C[C@H](c2ccccc2)OC4)CN(C(=O)C2CC2)CC3)c(C)c1,-3.7% [at 11.4 µM],
COc1ccc(-c2nc3c(c4c2C[C@H](c2ccccc2)OC4)CN(S(=O)(=O)c2c(C)noc2C)CC3)c(C)c1,1.37% [at 11.4 µM],
COc1ccc(-c2nnc(SC(C)C#N)o2)cc1 (stereo not drawn),inactive,
CC(=O)Nc1ccc(S(=O)(=O)NCC(=O)OCc2cc(=O)oc3ccc4ccccc4c23)cc1,inactive,
CCOc1ccc(N2C(=O)/C(=C/c3ccc(C)o3)N(C)C2=S)cc1,inactive,
CC(=O)c1ccc2c(ccc3ccccc32)c1,inactive,
NNc1nnc(NN)c2ccccc12,-2.71% [at 0.00818 µM],
COCCCNC(=S)NC(=O)c1ccccc1,inactive,
CNC(=O)NC(=O)C(OC(=O)c1cccc(S(=O)(=O)N2CCCCC2)c1)c1ccccc1 (stereo not drawn),inactive,
CCCC(=O)Nc1ccc(C(=O)N/N=C/c2ccc[nH]2)cc1,inactive,
CC(=O)CCC(=O)c1ccc2ccccc2c1,inactive,
CCCCc1cc2c(s1)CCCC/C2=N/O,inactive,
COc1cccc(CC(=O)N2CCc3nc(COc4ccccc4)c4c(c3C2)CO[C@@H](C)C4)c1,-2.68% [at 11.4 µM],
O=C(Cn1cnc2ccccc21)N/N=C/c1ccco1,inactive,
COc1cc(NC(=O)COC(=O)CSc2ccc3ccccc3c2)c(C)cc1[N+](=O)[O-],inactive,
C=CC1=C2C=C(C3CC3)N(C(CO)CO)C=C2C(=O)C(C)(OC(=O)c2ccco2)C1=O (stereo not drawn),3.57% [at 11.4 µM],
COc1ccc(-c2nnc(SC(=O)N3c4ccccc4Sc4ccccc43)o2)cc1,,14.1 µM (active)
Cn1cccc1/C=N/NC(=O)c1ccc(OC(F)(F)C(F)F)cc1,inactive,
CCCCC[C@H](O)/C=C/[C@@H]1[C@@H](CC(=O)CCC(=O)O)[C@@H](O)C[C@H]1O,inactive,
COc1ccccc1N=Cc1c(O)c2ccccc2oc1=O,inactive,
Cc1ccc(C)c(NC(=S)NNC(=O)c2csc(C)c2)c1,inactive,

Compound,"activity change, negative = inhibition",Potency
COC(=O)C1=C(C(=O)OC)[C@@H]2Nc3ccccc3[C@@]23C[C@@H](C(=O)OC)N(S(=O)(=O)c2ccc([N+](=O)[O-])cc2)C3=N1,-6.39% [at 11.4 µM],
CC(=O)c1c(N2CCN(c3ccc(F)cc3)CC2)nc(=S)n(-c2ccccc2)c1C,inactive,
COC(=O)C1=C(C(=O)OC)[C@@H]2N(Cc3ccccc3)c3ccccc3[C@@]23C[C@@H](C(=O)OC)N(S(=O)(=O)c2ccc(C(F)(F)F)cc2)C3=N1,-1.93% [at 11.4 µM],
COc1ccc(Br)cc1C(=O)NC(=S)Nc1cc(-c2nc3ccccc3[nH]2)ccc1C,inactive,
CCOC(=O)c1c(NC(=O)C(C)Sc2c[nH]c3ccccc23)sc2c1CCC2 (stereo not drawn),inactive,
CCCCC(CC(C)O)c1n[nH]c(=S)n1-c1ccccc1 (stereo not drawn),inactive,
CC/C=C\C/C=C\C/C=C\C/C=C\C/C=C\C/C=C\CCC(=O)NC(C)C(=O)O (stereo not drawn),inactive,
COC(=O)C1=C(C(=O)OC)[C@@H]2N(C)c3ccccc3[C@@]23C[C@@H](C(=O)OC)N(S(=O)(=O)c2ccc(Br)cc2)C3=N1,2.4% [at 11.4 µM],
O=C(O)CC(Cc1ccccc1)C(=O)Nc1ccc([N+](=O)[O-])cc1 (stereo not drawn),inactive,
CC(=O)CC(c1ccccc1)C1C(=O)Oc2ccccc2C1=O (stereo not drawn),-0.392% [at 0.00818 µM],
O=[N+]([O-])c1ccc(NCCCO)c(C(F)(F)F)c1,inactive,
Cc1[nH]n(-c2ccccc2)c(=O)c1/C=N/NC(=O)c1ccoc1C,inactive,
COc1ccccc1OCC(=O)OCn1c(SC)nnc(C)c1=O,inactive,
CC1(C)O[C@@H]2C[C@@H]3[C@H]4C[C@@H](F)C5=CC(=O)C=C[C@]5(C)[C@@]4(F)[C@@H](O)C[C@]3(C)[C@]2(C(=O)CO)O1,-0.431% [at 0.00818 µM],
COC(=O)/C(C#N)=C/c1occc1C,inactive,
Cc1ccc(NC(=S)Nc2ncccc2C)c(C)c1,,17.8 µM (active)
Cc1ccc(NC(=S)NC(=O)/C=C/c2ccc(Cl)cc2)cc1,inactive,
CC(C)CCN1C(=O)c2ccc(C(=O)Nc3cccc(S(N)(=O)=O)c3)cc2C1=O,inactive,
CC(C)Oc1ccc(CCc2n[nH]c(=S)n2Cc2ccccc2)cc1,,31.6 µM (active)
CCOC(=O)C1=C(C)c2ccccc2OC1C(=O)OCC (stereo not drawn),1.63% [at 0.00818 µM],
Cc1ccc(S(=O)(=O)N2CCC(=O)N([C@H](COCc3ccccc3)Cc3ccccc3)CC2)cc1,0.261% [at 0.00818 µM],
CCc1nnc(NC(=O)CCN(c2ccc(C)cc2)S(=O)(=O)c2ccccc2)s1,inactive,
